MbtI inh: MbtI salicylate synthase inhibitors, primary screen, biochemical, fluorescence intensity; AID 493033, 2011; inhibition, % (concentration not given with the values); purified MbtI enzyme, fluorescence intensity read-out; P9WFX0; 100,000 compounds, 0.89% hits; in the data active means inhibition mostly above about 56%, no sharp cut-off; inactive means mostly below about 77%
PV pol inh: poliovirus RdRp elongation inhibitors, primary screen, biochemical, fluorescence polarization, total intensity | Genome polyprotein (Poliovirus type 1 (strain Mahoney)), P03300 | poliovirus polymerase elongation; hits give low values | % elongation, % (compound at 16.7 µg/mL) | 150,000 compounds, 0.66% hits; in the data active means % elongation below about 90%
MenB inh: M. tuberculosis MenB inhibitors, primary screen, biochemical, absorbance. 1,4-dihydroxy-2-naphthoyl-CoA synthase (Mycobacterium tuberculosis (strain ATCC 25618 / …. MenB enzyme assay, absorbance read-out. inhibition, % (no concentration beside the values). 100,000 compounds, 0.43% hits. AID 540299, 2011; in the data active means inhibition above about 21%, passing the limit was not always enough
Target sequence (P9WNP5 whole entry, looked up): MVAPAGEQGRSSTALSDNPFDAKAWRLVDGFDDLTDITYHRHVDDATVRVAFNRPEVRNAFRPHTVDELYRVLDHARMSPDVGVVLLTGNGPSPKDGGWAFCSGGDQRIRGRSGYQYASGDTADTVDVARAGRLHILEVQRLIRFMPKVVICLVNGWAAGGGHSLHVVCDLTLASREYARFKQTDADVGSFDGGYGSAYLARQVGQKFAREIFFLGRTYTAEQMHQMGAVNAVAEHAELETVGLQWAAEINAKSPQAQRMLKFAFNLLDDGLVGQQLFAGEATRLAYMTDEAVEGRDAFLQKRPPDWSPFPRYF
AID504770: growth inhibition of E. coli YBA685, primary screen, V. cholerae RctB inhibitors; E. coli YBA685 rctB-dependent plasmid, OD600 growth, 3 h; hits give low values; z-score (no concentration beside the values); 130,000 compounds, 0.27% hits; AID 504770, 2011; in the data active means z-score below about -2, passing the limit was not always enough
* = called active by the depositor; ! = not active in a repeat. Only some compounds are listed: those with a hit (about 1.4% of all), similar ones and a draw of the others.

`Cc1ccc(OC(=O)c2ccco2)c(-n2nc3ccccc3n2)c1` gave MbtI inh 88, PV pol inh 102, MenB inh -26 and AID504770 -0.25.
NNc1nc2ccccc2[nH]c1=S was read as MbtI inh 63, PV pol inh 107, MenB inh inactive and AID504770 -3.2*.
Screening CCOC(=O)c1cccc(NC(=O)c2oc3c(c2C)-c2nn(CC)cc2CC3)c1 returned PV pol inh 64*.
O=C(O)/C=C/c1cccc(Oc2ccccc2)c1 was read as MbtI inh 26, PV pol inh 100, MenB inh -17 and AID504770 0.3.
COC(=O)/C=C1/OC(c2ccc(Cl)cc2)=CC1=O was read as MbtI inh 100*, PV pol inh 108, MenB inh -58 and AID504770 -0.75.
N#CCSc1nc2ccc(Cl)cc2[nH]1 was read as MbtI inh 53*, PV pol inh 102, MenB inh 3 and AID504770 -1.1.
Screening COc1ccc(C(C(=O)NCc2ccccc2)N(Cc2ccco2)C(=O)c2cnccn2)cc1 (stereo not drawn) returned MbtI inh -6, PV pol inh 99, MenB inh 36* and AID504770 -0.45.
`COc1ccccc1N1C(=O)NC(=O)/C(=C\C=C\c2ccco2)C1=O` gave MbtI inh 73*, PV pol inh 99, MenB inh -183 and AID504770 -0.6.
For CNc1nc(-c2c[nH]c3ccc(F)cc23)cs1 the results were MbtI inh 18, PV pol inh 97, MenB inh -50 and AID504770 -0.4.
For CCN1CCN(CC2CCCCC2)CC1 the results were MbtI inh 8, PV pol inh 100, MenB inh 34* and AID504770 1.5.
`CCOc1cc(OCC)c(/C=N/O)c(OCC)c1` gave AID504770 0.65.
For CO[C@@H]1[C@H](OC(N)=O)C(O)[C@H](Oc2ccc3c(O)c(NC(=O)c4ccc(O)c(CC=C(C)C)c4)c(=O)oc3c2C)OC1(C)C (stereo partly drawn) the results were MbtI inh -4, PV pol inh 101* and MenB inh -7.
CC(=O)NCCC(=O)N1CCCSC1=Nc1c(C)cccc1C was read as MbtI inh -4, PV pol inh 88*, MenB inh -3 and AID504770 0.05.
Screening O=C(CO/N=C/c1ccco1)NCc1ccccc1 returned MbtI inh 51*, PV pol inh 110, MenB inh 8 and AID504770 1.
Screening Cn1cc(P(=S)(N2CCOCC2)N2CCOCC2)cc1P(=S)(N1CCOCC1)N1CCOCC1 returned MbtI inh 23, PV pol inh 100, MenB inh -29 and AID504770 1.7.
CC(C)NS(=O)(=O)c1ccc2nc(NC(=O)c3cccnc3)sc2c1 was read as MbtI inh 1, PV pol inh 100, MenB inh -8 and AID504770 -0.55.
`Cc1nn(C)c2c1S(=O)(=O)N=C(SCc1c(F)cccc1Cl)S2` gave MbtI inh 84*, PV pol inh 88*, MenB inh -7 and AID504770 1.6.
NC(=S)/N=C1/CCN(c2ccccc2)N1 was read as MbtI inh 6, PV pol inh 100, MenB inh 18 and AID504770 -0.25.
`O=C(COC(=O)/C=C/c1ccc(F)cc1)Nc1ncccn1` gave MbtI inh -4, PV pol inh 84*, MenB inh -39 and AID504770 -0.15.
COc1ccccc1Nc1nn(CN2CCCCC2C)c(=S)s1 (stereo not drawn) was read as MbtI inh 100*, PV pol inh 94, MenB inh -28 and AID504770 -0.05.
For O=C1CCCC(O)=C1C1(O)C(=O)c2ccccc2C1=O the results were MbtI inh -5, PV pol inh 79*, MenB inh -2 and AID504770 -1.4.
`COc1ccc(CN(C)C(=O)CN(c2ccc3c(c2)OCO3)S(C)(=O)=O)cc1` gave MbtI inh 10, PV pol inh 103, MenB inh -8 and AID504770 1.3.
Screening c1nncn1/N=C1/CCCc2nonc21 returned MbtI inh 84*, PV pol inh 98, MenB inh -44 and AID504770 -1.2.
`CCn1c2ccccc2c2cc(NC(=O)C(C)OC(=O)c3cccn3C)ccc21` (stereo not drawn) gave MbtI inh 17, PV pol inh 20*, MenB inh -14 and AID504770 0.4.
`COC(=O)C1=C(Nc2ccccc2NC(=O)c2ccccc2C(=O)O)CSC1` gave MbtI inh 19, PV pol inh 105, MenB inh -7 and AID504770 -0.95.
COc1cccc(CNC(=O)Nc2cn(CC(C)C)c(=O)c3ccccc23)c1 was read as PV pol inh 31*.
Screening CCOC(=O)Oc1c(Cl)cc2oc(=O)sc2c1Br returned PV pol inh 112, MenB inh -46 and AID504770 -0.85.
`COc1ccc(Cl)cc1NC(=O)c1cc2c(Cl)nc3ccc(C)cc3c2s1` gave MbtI inh 0, PV pol inh 101, MenB inh -11 and AID504770 -1.1.
`CC(C)C(=O)NCCc1c[nH]c2ccccc12` gave MbtI inh -24, PV pol inh 101, MenB inh -9 and AID504770 -0.5.
`Nc1c(C(=O)Nc2ccccc2)nnn1Cc1ccccc1` gave MbtI inh -40, PV pol inh 98, MenB inh -6 and AID504770 0.1.
CN1C(=O)S/C(=C/c2ccc(-c3ccc(C(=O)O)c(Cl)c3)o2)C1=O was read as MbtI inh -30, PV pol inh 100, MenB inh -48 and AID504770 -0.7.
For Cc1cccc(C(=O)Nc2nccs2)c1 the results were AID504770 -3.1*.
Screening CCN(Cc1ccccc1)C(c1ccccn1)c1nnnn1C1CCCCC1 (stereo not drawn) returned MbtI inh 5, PV pol inh 102, MenB inh 34* and AID504770 0.45.
`CN(C)C(=S)SSC(=S)N(C)C` gave MbtI inh 87*, PV pol inh 101, MenB inh 8 and AID504770 -0.85.
For O=C(Cc1ccc(Cl)cc1)Nc1ccc2nn(-c3ccccc3)nc2c1 the results were PV pol inh 107.
For Nc1c(-c2ccccc2)nc2sccn12 the results were MbtI inh 88*, PV pol inh 94, MenB inh 81* and AID504770 1.8.
Cc1nc(Cc2nnc(SCc3cc(=O)oc4cc(C)c(C)cc34)o2)cs1 was read as MbtI inh 53, PV pol inh -2.0*, MenB inh -30 and AID504770 -0.6.
`NC(=S)CC(=O)Nc1ccccc1` gave MbtI inh 93*, PV pol inh 101, MenB inh -36 and AID504770 -0.05.
CCOCCCN=C1SCC(CC)N1C(=O)c1ccc(C#N)cc1 (stereo not drawn) was read as MbtI inh -8, PV pol inh 89*, MenB inh 4 and AID504770 -0.25.
CCn1c(=O)c(C)nc2cc(C(=O)Nc3ccc4c(c3)OCCCO4)ccc21 was read as MbtI inh 4, PV pol inh 134, MenB inh 7 and AID504770 -1.1.
